Reference: the supplement of paper PMC6555819

Key:
Experiment in all cases: PBM binding z-score (relative to random genomic background probes); higher = stronger binding; sequences stand for … in GC…GCGATTGACAGCGTAGAATGAAGG
[1] = system: PPARg:RXRa DBDmut IVT, anti-RXR (DBD mutation: RXRa K156A/R161A, NR concentration 270 nM, RXRa partner concentration 90 nM)
In short: (§1)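 Binding z-scores were set against random background probes. The data came from custom Agilent 4×180K protein-binding microarrays carrying double-stranded probes with 34-nt variable regions, incubated 1 h with ligand-free nuclear receptor dimers. Partner-specific antibodies detected binding, and scanned fluorescence was regression-normalized.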

[2] = system: PPARg:RXRa IVT, anti-PPARg (NR concentration 270 nM, RXRa partner concentration 90 nM)
In short: as §1

[3] = system: PPARg DBDmut:RXRa IVT, anti-PPARg (DBD mutation: PPARg1 K132A/R137A, NR concentration 270 nM, RXRa partner concentration 90 nM)
In short: as §1

[4] = system: PPARg DBDmut IVT, anti-PPARg (DBD mutation: PPARg1 K132A/R137A, NR concentration 270 nM)
In short: as §1

[5] = system: PPARg homodimer (NR concentration 180 nM)
In short: as §1

[6] = system: PXR:RXRa (NR concentration 270 nM, RXRa partner concentration 90 nM)
In short: as §1

[7] = system: PXR homodimer (NR concentration 270 nM)
In short: as §1

[8] = system: RARa:RXR (NR concentration 270 nM, RXRa partner concentration 90 nM)
In short: as §1

[9] = system: RARa homodimer (NR concentration 270 nM)
In short: as §1

[10] = system: RARb:RXRa (NR concentration 270 nM, RXRa partner concentration 90 nM)
In short: as §1

| Sequence | PBM binding z-score [1] | PBM binding z-score [2] | PBM binding z-score [3] | PBM binding z-score [4] | PBM binding z-score [5] | PBM binding z-score [6] | PBM binding z-score [7] | PBM binding z-score [8] | PBM binding z-score [9] | PBM binding z-score [10] |
| --- | --- | --- | --- | --- | --- | --- | --- | --- | --- | --- |
| CAAACTAGGTCAAGAGGTCAAAGTGCGCTTCCCG | 8.41 | 8.51 | 1.86 | 0.825 | 5.5 | 6.13 | 2.6 | 7.48 | 2.21 | 5.47 |
| CGATCTAGGTCATCCAGGACAGTGAATACATTGA | 7.91 | 8.21 | 6.15 | 1.47 | 2.27 | 2.13 | 1.59 | 2.41 | 0.582 | 3.89 |
| TGAATGAGGTTAAAAGATCAGGGAACGTTGCAAA | 1.14 | 2.17 | 0.743 | 0.45 | 0.137 | 1.26 | 0.0168 | 2.04 | 0.336 | 1.72 |
| CATACAGGGTGAGCTAGGCCAGAGTAGGGACGGC | 0.503 | 1.32 | -0.282 | -0.518 | -0.692 | -0.394 | -0.379 | -0.0235 | -0.0733 | 0.894 |
| ACTAGTTGGTCAGCTGAGGGCACACACAATTCGG | 0.794 | 1.19 | -0.0581 | 0.654 | 0.538 | 2.26 | 0.211 | 1.13 | -0.0752 | 1.73 |
| CATAGCAGGCCAGGGTCACTCAAGCATTTCGCTT | 1.4 | 2.14 | -0.201 | -0.525 | 1.38 | 2.93 | -0.247 | 3.63 | -0.0529 | 2.79 |
| AGAATGAGGTTATACGTAGATCAGGGAGGAAAGT | 3.75 | 1.91 | 1.26 | 0.799 | 0.811 | 1.18 | 0.618 | 1.66 | 0.507 | 1.47 |
| GCTATTAGATGAAAGGGCAACCGAATGATTCTCG | 0.363 | 1.35 | 0.246 | 0.212 | 0.834 | 0.424 | -0.122 | 0.795 | 0.15 | 1.94 |
| TCTAGTTGGTCACGGAGGTCACGCACGACGGGTA | 2.9 | 4.62 | 1.18 | 2.02 | 3.23 | 4.93 | 1.26 | 5.23 | 1.73 | 4.33 |
| AGAACGAGGGCACGCTGAGTTGATAACAGAGTAG | 4.19 | 3.68 | 0.246 | 0.187 | 0.159 | 1.33 | 0.018 | 0.895 | -0.194 | 2.4 |
| TATACAGGGTCAAAGCCCAGAGTACGAATGTCGA | 2.27 | 4.44 | 3.06 | 1.86 | 2.91 | 3.69 | 0.241 | 4.55 | 0.678 | 4.28 |
| ATCTCTAGGGAACAAGTTCAGTGAAAGAGAGGAC | 0.484 | 0.703 | 0.478 | 0.258 | 0.773 | 1.36 | 1.25 | 0.667 | 0.314 | 1.3 |
| CCTGCTAGGTCATGGACAGCTAATCTACAGTATG | 4.72 | 3.72 | 0.434 | 0.0292 | 0.812 | 1.4 | -0.443 | 2.53 | 0.184 | 3.84 |
| CGAACTGGGTCAAGGACAGTGAATCTCCGCACGC | 7.45 | 7.82 | 5.86 | 3.4 | 1.92 | 1.28 | -0.104 | 1.94 | 0.123 | 3.39 |
| ATCTCTAGGTACCAAGTTCAGTGAAAGAGAGGAC | 0.464 | 0.878 | 1.07 | 0.989 | 0.548 | 1.42 | 1.37 | 0.711 | 0.57 | 1.28 |
| TCTTGTAGATCAAGCAGGTTAAGAGAGCCTGAGT | 1.44 | 0.423 | -0.603 | -0.0222 | -0.58 | 0.103 | -0.227 | -0.116 | -0.124 | 0.0485 |
| ACCTCTAGGTAACAAGTTCAGTGAAAGAGAGGAC | 3.28 | 2.07 | 0.823 | 0.266 | 0.609 | 1.57 | 1.32 | 0.59 | -0.291 | 1.51 |
| GCGACTGGGGCATCACCAGGTTACCATAACTTAA | 3.65 | 3.39 | -0.477 | -0.785 | 0.0676 | 0.244 | -0.357 | 0.695 | -0.656 | 0.96 |
| CTTGAAAGGTCGGTTGAGGTGAGTATACGGATAA | 0.154 | 0.996 | -0.0609 | 0.067 | 0.811 | 3.33 | 0.421 | 2.5 | -0.0411 | 2.97 |
| TGTGAAAGTTCAAAGGTAACGTAAGTATCCACAC | -0.131 | 3.37 | 1.69 | 1.46 | 2.73 | 5.64 | 4.19 | 6.09 | 1.81 | 4.74 |
| ATATGTAGGTTAAGGGTCATACAGGTTGGTTCGC | 7.57 | 7.96 | 4.09 | 2.15 | 4.5 | 5.37 | 1.88 | 6.2 | 2.6 | 3.76 |
| AGAATGAGGTTAAGATCTGGGAAACAGAATACAT | 2.76 | 3 | 1.23 | 0.832 | 0.543 | 1.03 | 0.115 | 1.69 | 0.301 | 1.9 |
| CGGCCAAGGTCAGAGAGGTCAGTGAATGCCGAGT | 3.09 | 3.49 | -0.798 | -1.36 | 3.78 | 5.99 | 12 | 5.43 | 1.18 | 5.21 |
